Screening results as filed in PubChem BioAssay.
Six1-Eya2 inh: qHTS Assay for Inhibitors of the Six1/Eya2 Interaction; AID 651725, 2012; 360,000 compounds, 0.56% hits; AlphaScreen GST-Six1/His-Eya2 binding, biochemical; stronger effect = lower value; activity change, % (test concentration not listed); Homeobox protein SIX1 (Homo sapiens) + Protein phosphatase EYA2 (Homo sapiens), …
Target sequence (O00167 whole entry, looked up): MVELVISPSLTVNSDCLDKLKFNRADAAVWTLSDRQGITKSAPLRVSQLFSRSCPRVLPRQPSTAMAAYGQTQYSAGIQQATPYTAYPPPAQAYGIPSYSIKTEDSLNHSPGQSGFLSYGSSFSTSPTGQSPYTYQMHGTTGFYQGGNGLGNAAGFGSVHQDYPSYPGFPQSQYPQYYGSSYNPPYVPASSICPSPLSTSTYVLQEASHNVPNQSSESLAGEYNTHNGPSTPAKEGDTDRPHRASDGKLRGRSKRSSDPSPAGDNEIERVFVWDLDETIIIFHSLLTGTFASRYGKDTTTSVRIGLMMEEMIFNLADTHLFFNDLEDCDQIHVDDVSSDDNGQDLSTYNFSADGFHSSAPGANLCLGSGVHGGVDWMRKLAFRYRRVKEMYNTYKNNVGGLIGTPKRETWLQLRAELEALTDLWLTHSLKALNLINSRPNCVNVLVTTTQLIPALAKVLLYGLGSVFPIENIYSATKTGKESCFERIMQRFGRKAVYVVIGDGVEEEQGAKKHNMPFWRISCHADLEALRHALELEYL
Target sequence (Q15475 whole entry, looked up): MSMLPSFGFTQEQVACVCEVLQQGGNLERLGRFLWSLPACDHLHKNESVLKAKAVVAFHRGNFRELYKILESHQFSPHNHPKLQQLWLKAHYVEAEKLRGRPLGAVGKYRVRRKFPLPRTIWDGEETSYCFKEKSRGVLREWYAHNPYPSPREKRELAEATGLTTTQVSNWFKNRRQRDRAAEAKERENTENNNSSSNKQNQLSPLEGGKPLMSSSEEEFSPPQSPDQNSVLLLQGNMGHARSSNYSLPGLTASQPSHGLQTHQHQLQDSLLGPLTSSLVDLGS
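AlphaScreen with GST-Six1 and His-Eya2 (5X mix: 250 nM and 500 nM), glutathione donor and nickel acceptor beads; buffer 50 mM Tris pH 8.0, 300 mM NaCl, 1 mM TCEP; 1 h at 37 C in the dark.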
PI5P4K alpha inh: qHTS for Inhibitors of phosphatidylinositol 5-phosphate 4-kinase (PI5P4K); Phosphatidylinositol 5-phosphate 4-kinase type-2 alpha (Homo sapiens), P48426; PI5P4Kalpha enzyme, ADP-Glo luminescence, 60 min; stronger effect = lower value; max response, %; 330,000 compounds, 1.2% hits; active = max response of -50% or lower; inconclusive = between -30% and -50%; inactive = -30% or higher; note: value at the top dose of about 77 µM
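Single end-point luminescence (ADP-Glo) quantified ADP from PI5P4Kalpha turnover; ATP 5 microM final, 1 h at RT, 0.1% CHAPS and 0.28 mM EGTA in HEPES pH 7.4.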
CtBP-E1A blk: qHTS Assay for Inhibitors of the CtBP/E1A Interaction; activity change, % (no concentration beside the values); 340,000 compounds, 0.49% hits; AID 651724, 2012; AlphaScreen GST-E1A/His-CtBP binding, 1536-well; stronger effect = lower value
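Steps: dispense buffer (Tris pH 8.0, NaCl 300 mM, TCEP 1 mM, BSA, Tween 20); add 5X protein mix (GST-E1A, His-CtBP, 125 nM each); pin 23 nL compound; 2 h at 37 °C, dark; add 5X beads (50 ug/mL); 1 h; read.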
PI4K2A block: qHTS for small molecular inhibitors of PI4K2A; Phosphatidylinositol 4-kinase type 2-alpha (Homo sapiens), Q9BTU6; purified PI4K2A, ADP-Glo luminescence, 1 h; stronger effect = lower value; activity change, negative = inhibition, % at 76.9 µM; 420,000 compounds, 0.13% hits; in the data active = activity change below about -50%; inconclusive = mostly about -30% to -49%
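PI4K2A activity was measured by ADP-Glo luminescence: enzyme (4 ug/mL stock) and phosphatidylinositol (1.2 mM stock) in Tris pH 7.5/MgCl2/EGTA/Triton X-100 buffer were reacted with ATP (300 microM stock) for one hour at ambient temperature.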
pAkt inh: HTS Assay for Inhibitors of Akt Phophorylation: Primary Screen. Neuro2A IGF-stimulated pAkt S473 HTRF, 20 min; stronger effect = lower value. activity change, % for hits at 50 µM. 360,000 compounds, 0.32% hits; in the data active = activity change below about -80%; inconclusive = mostly about -51% to -80%
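Neuro2A cells in DMEM with 0.5% FBS, overnight at 37 deg C, given compound at single 50 µM final, then IGF (6 nM final) for 20 min at 37 deg C. Lysed; phospho-Akt Ser473 by HTRF after 24 h, 665/615 ratio.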
Numbers stand for hits; 0 = inactive; ? = inconclusive; - = no result shown. Rows were chosen to be rich in hits. Some 1.8% of all compounds tested hit in one or more screens of this group. Cut-off read from the data, not from the text of the source, unless noted: active = activity change below about -65%; inconclusive = mostly about -30% to -63%; inactive = weaker than that.

SMILES	Six1-Eya2 inh	PI5P4K alpha inh	CtBP-E1A blk	PI4K2A block	pAkt inh
CC(C)(C)N1NC2(CCCCC2)NC1=S	0	-58	0	0	0
COc1cccc(CNC(=O)CSc2ccc(-c3ccccn3)nn2)c1	-65	0	-74	0	0
CCOC(=O)CNC(=O)c1sc(NC(=O)c2cccc(F)c2)nc1C	0	0	0	0	0
O=C(CN1C(=O)S/C(=C\c2ccccn2)C1=O)Nc1ccccc1	0	0	0	0	0
CCOC(=O)c1sc(NC(=O)CCC(=O)O)nc1C	0	0	0	0	0
COc1ccc(NC(=O)CN2C(=O)c3cccnc3Sc3ccccc32)cc1OC	-	-	-	0	-
O=C(Oc1c(CN2CCOCC2)cc(Cl)c2cccnc12)c1cccs1	-84.4	0	-85.9	0	0
N#CC1=C(N)SC(N)=C(C#N)C1Cc1ccccc1	0	-52	0	0	0
COc1ccc(CC(N)c2csc(Nc3cnccn3)n2)cc1 (configuration not stated)	?	0	-75	0	0
CC[C@H](C)/C=C(C)/C=C/C(=O)Cc1cc(O)c(C)c(O)c1C=O	0	-57	0	0	0
COC(=O)c1ccc(N2CCN(C)CC2)c(NC(=O)COc2ccc(C)cc2)c1	0	0	0	0	0
Cn1c(=O)c(C#N)c(-c2ccc(F)cc2)c2cc(C(=O)c3cc(Cl)cc(Cl)c3O)cnc21	0	?	?	0	0
COc1ccc(NC(=O)C2(C)CCN2Cc2ccccc2OC(F)F)cc1OC (configuration not stated)	0	0	0	0	0
O=C(CSc1nc2ccccc2c(=O)[nH]1)N1CCN(S(=O)(=O)c2ccccc2)CC1	0	-	0	0	-84.2%
CCOC(=O)C1CCCN(C(=O)c2cc(F)cc(F)c2)CC1 (configuration not stated)	0	0	0	0	0
COC(=O)C1=NN(c2ccccc2)C2(S1)SC(C(C)=O)=C(C)N2c1ccccc1 (configuration not stated)	?	0	?	0	-138%
COc1ccc(C(=O)Oc2c(CN3CCOCC3)cc(Cl)c3cccnc23)cc1	?	0	-65	0	0
CCC(C)(C)NC(=O)C(c1ccc(OC)cc1)N(CC1CCCO1)C(=O)CCC(=O)Nc1cc(C)on1 (configuration not stated)	0	0	0	0	0
O=C(N/N=C/c1c(Nc2cccc(C(F)(F)F)c2)nc2ccccn2c1=O)c1ccccc1[N+](=O)[O-]	0	0	0	0	0
COc1ccc(/C=C2/C(=O)N(c3nc4ccccc4s3)N=C2CSc2ccc(Cl)cc2)cc1	0	-72	0	0	0
CCOC(=O)c1[nH]c2cc(OC)c(OC)cc2c1NC(=O)C(C)N1CCN(Cc2ccccc2)CC1 (configuration not stated)	?	0	-65.4	0	0
NC(=S)N/N=C/c1c(O)ccc2ccccc12	-91	?	-	0	0
Cc1cc(/C=C2\SC(=S)NC2=O)c(C)[nH]1	0	-77	0	0	0
Cc1cccc(NC(=O)Cn2nnc(C(=O)NCc3cccs3)c2N)c1C	0	0	0	0	0
CC(=O)NC(c1ccc(Cl)cc1Cl)c1ccc2cccnc2c1O (configuration not stated)	-90	0	-88	0	0
COC(=O)c1c(NC(=O)c2cccs2)sc2c1CCC(C)C2 (configuration not stated)	0	0	0	0	-101%
COCCNC(=O)Cn1cc(/C=N/NC(=O)c2ccc(Oc3ccc(O)cc3)cc2)c2ccccc21	0	-106.6	0	0	0
COC(=O)c1ccc(NC(=O)CO/N=C2\CCCc3nonc32)cc1	0	?	0	0	0
CCOc1ccc(NC(=O)CSc2nc3ccsc3c(=O)n2CCCCC(=O)O)cc1	0	-65	0	0	0
CCCC(=O)NC(c1ccc(C)cc1)c1ccc2cccnc2c1O (configuration not stated)	-66	0	-90	0	0
